Tb PYK inh: T. brucei pyruvate kinase inhibition. TbPYK enzyme, Kinase-Glo Plus ATP luminescence, 45 min. Potency, µM (doses to about 76.8 µM), inactives show at the highest dose activity, negative = inhibition, actives largely listed as inhibitors. 410,000 tested, 0.12% active; further: nearly all actives have a fitted effect of over 50% in size
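Glycolytic pyruvate kinase of T. brucei was incubated with substrate, test compound and 130 uM ADP for 45 minutes at room temperature. Luminescent Kinase-Glo Plus signal was measured after 10 minutes.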
RE007 growth inh: less growth of the S. pombe RE007 Vpr strain; Potency, µM (highest dose often 92.2 µM), for the others: top-dose activity change, negative = less growth, most hits filed as inhibitors; 360,000 tested, 0.21% active; S. pombe RE007 Vpr strain, BacTiter-Glo ATP luminescence, 24 h; AID 651644; active means well fitted falling curve with a large enough effect; inconclusive means small, poorly fitted or top-dose-only effect; inactive means no such curve, though single readings can be large or run the other way; further: nearly all actives have a fitted effect of over 50% in size
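Fission yeast RE007 carrying one integrated HIV-1 vpr copy, seeded at OD 0.01 in PMG+AL medium with 23 nL pinned compound. Grown 24 h at 30 degrees; viability read by BacTiter-Glo luminescence after 5 min.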
Sm TGR inh: S. mansoni TGR enzyme inhibition | Q962Y6 | purified TGR, DTNB reduction, TNB absorbance 405 nm | Potency, µM (highest dose often 114 µM), inactives show at the highest dose activity change, negative = inhibition, most hits filed as inhibitors | 360,000 tested, 3% active | AID 485364; further: nearly all actives have a fitted effect of over 60% in size
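Kinetic colorimetric format: TGR-catalysed, NADPH-driven DTNB reduction monitored via TNB absorbance. Enzyme dispensed at 20 nM; compound exposure 15 min at room temperature before reaction start.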
AMA1 RON2 block: AMA1-RON2 (P. falciparum) interaction inhibition; AlphaScreen AMA1-biotinylated RON2 peptide binding; Potency, µM (highest dose often 58.2 µM), inactives show at the top dose activity change, negative = inhibition, usual class: inhibitors; 360,000 tested, 0.2% active; AID 720542;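 further: 0% = vehicle wells and -100% = peptide control; nearly all actives have a fitted effect of over 45% in size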
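AMA1 (3D7) with his tag at 25 nM final met compounds first, then biotinylated RON2 peptide at 25 nM; detection used donor plus acceptor beads, 10 µg/mL apiece, read by AlphaScreen after 30 min at room temperature.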
LmPK inh: blocks Leishmania mexicana pyruvate kinase activity; 290,000 tested, 0.37% active; Potency, µM (titrated, usually from 57.5 µM), inactives show at the highest dose activity change, negative = inhibition, usual class: inhibitors; purified LmPK, Kinase-Glo ATP luminescence, 1 h; Q27686
Target sequence (Q27686 whole entry, looked up): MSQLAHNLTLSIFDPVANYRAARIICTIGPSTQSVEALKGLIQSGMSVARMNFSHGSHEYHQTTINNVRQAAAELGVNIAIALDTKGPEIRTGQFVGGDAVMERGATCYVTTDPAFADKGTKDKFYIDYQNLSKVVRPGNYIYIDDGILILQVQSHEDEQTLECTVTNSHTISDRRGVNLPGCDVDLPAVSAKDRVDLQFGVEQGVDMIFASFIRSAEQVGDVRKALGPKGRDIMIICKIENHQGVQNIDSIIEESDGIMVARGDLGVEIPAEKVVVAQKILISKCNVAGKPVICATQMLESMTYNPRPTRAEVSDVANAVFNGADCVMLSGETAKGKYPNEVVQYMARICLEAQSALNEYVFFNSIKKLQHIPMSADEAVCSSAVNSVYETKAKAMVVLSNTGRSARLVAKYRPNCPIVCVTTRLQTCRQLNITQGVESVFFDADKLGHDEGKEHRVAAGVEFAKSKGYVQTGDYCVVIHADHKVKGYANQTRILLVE
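Pyruvate kinase activity monitored as ATP production (luciferase luminescence). Conditions: 0.1 nM enzyme, 0.5 mM PEP, 0.1 mM ADP, 1 h, RT; normalized against uninhibited and no-enzyme wells.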
* hit, by the source's call; ? = inconclusive; . = no result shown; [ ] = dose if it differs, or a comment. An excerpt weighted towards active compounds, which were near 3.2% of everything screened. Unless noted, the call rests on the fitted dose curve; in most records, active means well fitted curve in the direction sought with a large enough effect; inconclusive means small, poorly fitted or top-dose-only effect, or another doubt; inactive means no such curve, though single readings can be large; an effect the other way counts as inactive or inconclusive. Unless noted, on the % scale 0 is the no-effect control and ±100 the full control effect; potency means the concentration at half of the fitted maximal effect.

SMILES | Tb PYK inh | RE007 growth inh | Sm TGR inh | AMA1 RON2 block | LmPK inh
N#CC(=C=[N-])c1nc2ccccc2nc1-[n+]1cccc(NC(=O)c2ccc(F)cc2)c1 | . | . | -29% | . | -10%
Cc1cc(C)c2c(c1)[C@@H]1C=CC[C@@H]1[C@H](c1ccc(S(=O)(=O)N3CCOCC3)cc1)N2 | ? | -2% | 2.8µM* | -9% | 2%
CCCC(=O)Nc1nnc(S(=O)(=O)N(C)Cc2ccco2)s1 | -22% | -3% | 4.5µM* | -1% | 5%
CCCNC(=O)c1nnsc1S(=O)c1ccc(Cl)cc1 (centres undefined) | -13% | 3.5µM* | 0.32µM* | -1% | -4%
O=c1[nH]c(Nc2ccccc2)cc2ccccc12 | -9% | ? | 16µM* | -9% | ?
Cc1ccc(/C=c2/sc3n(c2=O)CCCN=3)o1 | -8% | -18% | 11µM* | -7% | -28%
CC(C)CC(=O)Nc1nnc(SCc2cc(=O)n3ccccc3n2)s1 | 0% | . | -2% | . | .
O=C1/C(=C/c2cccs2)Cc2ccccc21 | 6% | ? | -1% | 7%[11.6 µM] | ?
Cc1ccccc1C1CC(=O)Nc2ccc3ccccc3c21 (centres undefined) | 4% | . | 5% | . | .
CC(C)(C)C(=O)Nc1ccc2nc(SCCOc3ccccc3Cl)sc2c1 | 1% | . | 7% | . | .
CSc1ccc(C2C(C#N)=C(N)Oc3c2ccc(=O)c2c(C)oc(C)c32)cc1 (centres undefined) | -14% | -20% | 28µM* | ? | -1%
CC(=O)N1CCCc2cc(S(=O)(=O)NCc3ccc(OC(C)C)cc3)ccc21 | -7% | . | -6% | . | .
COCCNC(=O)c1cccc(S(=O)(=O)N2CC3(C)CC2CC(C)(C)C3)c1 (centres undefined) | -4% | -9% | 79µM* | -3% | .
Cc1cc(NC(=O)Nc2nc3c(s2)CCCCCC3)ccc1Br | -3% | . | -5% | . | .
CC(C(=O)O)c1ccc2c(c1)CC(=O)c1ccccc1S2 (centres undefined) | -1% | . | . | . | .
Cc1ccc(CN(C)C(=O)CC2C(=O)NCCN2CC2CCCCC2)cc1 (centres undefined) | 6% | 0% | ? | -24% | 5%
COc1ccc(OC)c(CNS(=O)(=O)c2cc(-c3onc(C)c3C)ccc2C)c1 | -10% | . | 1% | . | .
O=c1oc2c3c4c(cc2s1)CCCN4CCC3 | ? | ? | ? | 14µM* | 16%
CCCCCC(=O)NNC1CC(=O)N(c2cccc(OCC)c2)C1=O (centres undefined) | -3% | -3% | 32µM* | 5% | -4%
O=C(CSc1nnc(-c2ccccc2)c(-c2ccccc2)n1)NCc1ccco1 | -8% | 3% | 40µM* | -17% | 6%
Cc1ccsc1/C=N/Nc1nc(=O)[nH]nc1C | ? | 13µM* | -5% | -51% | ?
Cc1ccc2c(c1)C(c1ccc(F)cc1)N(C(=O)c1ccc(OC(C)C)cc1)CC(=O)N2 (centres undefined) | -1% | . | -1% | . | .
c1ccc(-c2cnc(CSc3ncnc4sccc34)o2)cc1 | -12% | -5% | 10µM* | 35% | 5%
CC(=O)c1cccc(N2Cc3ccccc3C2=NC(=O)CCl)c1 | -7% | -2% | 18µM* | 1% | 4%
C/C(=N\Nc1nc2ccccc2c(=O)n1O)c1ccco1 | -6% | 7% | 40µM* | 12% | 1%
SMILES | Tb PYK inh | RE007 growth inh | Sm TGR inh | AMA1 RON2 block | LmPK inh
Cc1ccc(S(=O)(=O)N2CCc3cc(C(=O)Nc4c(F)cccc4F)ccc32)cc1 | -2% | . | 5% | . | .
CCOc1ccccc1NC(=O)Nc1ccc2nc(N3CCN(C)CC3)cc(C)c2c1 | -2% | . | 2% | . | .
CCc1ccc(CN(C)C(=O)CC2C(=O)NCCN2Cc2ccoc2)cc1 (centres undefined) | -2% | 7% | 18µM* | 1% | -3%
C[C@H]1Cc2c(-c3ccccc3)nc3c(c2CO1)CN(S(=O)(=O)c1ccc2c(c1)OCCN2C)CC3 | . | . | . | . | -2%[11.5 µM]
CC1=CC2=NC(=O)/C(=C\c3cc(C)n(-c4ccccc4F)c3C)C(=N)N2O1 | -3% | 12% | 4% | 24% | -4%
COc1cc(/C=N/N=C(\N)c2nonc2N)cc(OC)c1O | -6% | 5% | 28µM* | 51% | -28%
COc1cc(OC)cc(C(=O)Nc2ccc(S(=O)(=O)N3CCCCC3c3cccnc3)cc2)c1 (centres undefined) | 6% | . | 8% | . | .
CCC(=O)Nc1nnc(S(=O)(=O)N(C)Cc2ccco2)s1 | -15% | 11% | 35µM* | -5% | 2%
Cc1cc(NC(=O)c2ccc(F)cc2F)n(-c2nc3ccccc3[nH]2)n1 | 1% | -1% | 4% | 44% | -3%
